These results are taken from PubChem BioAssay.

The nature of test [1]: growth inhibitors of H69AR lung tumor, primary screen, human, duplicate replicates (AID 580;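 active means viability at or under a set limit in both replicates, limit being median viability minus 3 SD, cut at about 48% in these data, passing the limit was not always enough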;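 further: 100% = mean luminescence of untreated wells and 0% = no signal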). The settings on record: H69AR lung tumor cells viability, ATP luminescence, 72 h; at 10 µM; stronger effect = lower value.
Test [2] in a line: reversal of MRP1-mediated doxorubicin resistance, pilot screen, H69AR cells, doxorubicin co-treatment (AID 601). The settings on record: CellTiter-Glo, 72 h, at 10 µM; for differential viability (reversal): stronger effect = higher value. (In ATP-based viability assays light output follows the ATP content of the culture.)
The nature of test [3]: 384-well plate pilot, post-Golgi transport modulator project, inhibition of yeast transport mutant growth (AID 636; in the data active means inhibition above about 31%). Conditions: absorbance 615 nm, about 18 h, stronger effect = higher value.
Test [4] in a line: growth suppression of yeast trafficking mutant, preliminary HTS, modulators of trafficking downstream of Golgi apparatus project, 1536-format plate, OD 615 nm (AID 637; in the data active means inhibition above about 30%). Conditions: yeast transport mutant growth, absorbance 615 nm, 18 h; stronger effect = higher value.
Test [5] is described as follows: HUVEC growth inhibition – cell-based, human, primary screen (AID 575;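 active means viability at or below 30% in both replicate assays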;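 further: 100% = median of untreated cell wells with 0.1% DMSO on each plate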). The settings on record: HUVEC proliferation, CellTiter-Glo luminescence, 72 h; at 10 µM; stronger effect = lower value.
Test [6] is described as follows: OD615 S. cerevisiae growth inhibition, permissive medium, pilot counter-assay, permissive growth control for S. cerevisiae lifespan shortening project (AID 705;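 active means growth inhibition above 25% in both replicates, a cutoff set 3 SD above the mean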). Conditions: OD615, 24 h, at 10 µM, stronger effect = higher value.
Test [7] in a line: Restrictive medium S. cerevisiae growth inhibition, OD615, pilot screen of yeast lifespan reduction project, restrictive growth control (AID 706;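 active means growth inhibition above a set limit, 3 SD over mean compound inhibition, in both replicates, cut at about 43% in these data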;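 further: modified DeaD lifespan yeast strain shifted to restrictive glucose medium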). Conditions: OD615, 48 h, at 10 µM, stronger effect = higher value.
A short description of test [8]: viability gain of MRP-1-high H69AR cells under doxorubicin, pilot screen, MRP-1 activator project, CellTiter-Glo, duplicate (AID 807;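 active means viability increase at or above a cutoff of the median across tested compounds plus 3 SD, cut at about 8.5% in these data, passing the limit was not always enough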;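 further: compound pretreatment 18-22 h then 72 h combined with doxorubicin; 0% = doxorubicin alone and 100% = vehicle without doxorubicin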). The settings on record: H69AR viability with doxorubicin, CellTiter-Glo luminescence; at 10 µM; stronger effect = higher value.
Test [9] is described as follows: growth suppression of beta-catenin knockout HCT116, pilot screen, human colon tumor cells (AID 823;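 active means cell viability at or below a set limit in both duplicate runs, the limit being the all-compound median minus 4 SD, cut at about 23% in these data, passing the limit was not always enough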;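 further: 0% = wells killed by 20 µM Hyamine and 100% = untreated DMSO cell wells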). Conditions: CellTiter-Glo, 60 h, at 10 µM, stronger effect = lower value.
The nature of test [10]: growth suppression of PTEN-deleted HCT116, pilot screen, cell-based, HCT116 clonal line, CellTiter-Glo (AID 824;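 active means viability at or below 27.92% in each of two runs, the all-compound median minus 4 SD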;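 further: 0% = 20 µM Hyamine control and 100% = vehicle cell control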). The settings on record: 60 h, at 10 µM, stronger effect = lower value.
Test [11] can be described thus: inhibitors of the yeast RAM network, pilot screen, dse1pr::URA3 reporter, 5-FOA selection (AID 869;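 active means inhibition over a set limit, the all-compound mean plus 3 SD, in both replicate runs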;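 further: 0% = DMSO wells with no growth and 100% = 10 µM 1-NA-PP1 with full growth; RAM network block rescues cells from 5-FOA so hits raise OD615 growth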). Conditions: S. cerevisiae dse1pr::URA3 5-FOA growth, OD615, 2 d; at 10 µM; stronger effect = higher value; strain carries analog-sensitive mutant Cbk1 kinase.
Setting [12] is: H69AR cells + 2 uM doxorubicin, measured here: viability with 2 uM doxorubicin, stronger effect = lower value.
The mark [13] stands for this setting: H69AR cells, compound alone cytotoxicity.

Records with an inconclusive call do not appear. Active and inactive are the calls of the source.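 How the source made its calls, unless noted: active means viability loss from added drug above about 55%, and viability with drug at most 40%, in both replicates (limit read from the data, passing the limit was not always enough); inconclusive means both conditions met in only one replicate; inactive means neither replicate meets both conditions.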

Turning to `CC(C)(C)C1CCc2onc(C(=O)Nc3cnn(Cc4ccc(F)cc4)c3)c2C1` (stereo not given), the results for the viability in [1], in test [2] (setting [12]) and in [2] (setting [13]) were 32.9% (active), 50.6% and 32.9%, respectively. The differential viability (reversal) in test [2] (H69AR cells + 2 uM doxorubicin) is -17.6% (inactive). Also, the inhibition (as a rule, the relative decrease from the control value, in per cent) in [3] is 0% (inactive); in test [4], 3.02% (inactive).

Regarding `CC(C)(C)n1nnnc1CN(Cc1ccco1)Cc1cc2cc3c(cc2[nH]c1=O)OCO3`, the results for the viability in test [5], in test [2] (setting [12]) and in [2] (setting [13]) were 78% (inactive), 68% and 59.3%, respectively. Further, the differential viability (reversal) in [2] (H69AR cells + 2 uM doxorubicin) is -8.75% (inactive). Further, the inhibition in test [3] is -8% (inactive); in [4] it was 0.16% (inactive).

For the compound `CN1CCCN(C(c2ccccc2)c2ccc(Cl)cc2)CC1` (stereo not given), the viability (as a rule, a read-out of living cells in per cent, often relative to untreated cells) in [5] is 54.3% (inactive); in [2] (setting [12]), 69.4%; in [2] (setting [13]) it was 44.8%. In addition, the differential viability (reversal) in [2] (H69AR cells + 2 uM doxorubicin) was -24.5% (inactive).

As to `CN(C)c1ccc(/C=C/C(O)=C2/C(=O)N(C)C3(C)CC2c2ccccc2O3)cc1` (stereo not given), the figures for the viability in [5], in test [2] (setting [12]) and in [2] (setting [13]) were 55.4% (inactive), 44.6% and 37.5%, respectively. Also, the differential viability (reversal) in [2] (H69AR cells + 2 uM doxorubicin) is -7.07% (inactive). In addition, the inhibition in test [3] is -2.47% (inactive); in test [4], -12.7% (inactive).

As for `CCCn1c(N2CCN(CC(=O)NCc3cccs3)CC2)nc2ccccc21`, the viability was 97.6% (inactive) in test [5], 60.4% in [2] (setting [12]) and 59.9% in test [2] (setting [13]). The differential viability (reversal) in [2] (H69AR cells + 2 uM doxorubicin) is -0.505% (inactive). The inhibition in test [3] was -4.47% (inactive); in [4] it was 6.03% (inactive).

With `CCNc1nc(NC(C)C)nc(N(C#N)CCOc2ccc(Cl)cc2Cl)n1`, the figures for the viability in [5], in [2] (setting [12]) and in test [2] (setting [13]) were 48.8% (inactive), 33.2% and 53.6%, respectively. Besides, in test [2] (H69AR cells + 2 uM doxorubicin), the differential viability (reversal) is 20.4% (inactive). Moreover, the inhibition was 16.2% (inactive) in test [3] and -3.81% (inactive) in test [4].

Turning to `COC(=O)c1ccc(NC2(C#N)C(=O)Nc3ccccc32)cc1` (stereo not given), the viability in test [5] was 69.2% (inactive); in test [2] (setting [12]), 58.2%; in test [2] (setting [13]), 42.1%. Also, in [2] (H69AR cells + 2 uM doxorubicin), the differential viability (reversal) was -16.1% (inactive). Besides, the inhibition is -5.33% (inactive) in test [3] and 3.97% (inactive) in test [4].

As to `CC[C@H]1CN2CCc3cc(OC)c(OC)cc3[C@@H]2C[C@@H]1C[C@H]1NCCc2cc(OC)c(OC)cc21`, the viability in [5] is 11% (active); in test [2] (setting [12]), 13.3%; in test [2] (setting [13]), 23.5%. In [2] (H69AR cells + 2 uM doxorubicin), the differential viability (reversal) was 10.2% (inactive). Also, the figures for the inhibition in test [3] and in [4] were -1.69% (inactive) and 2.17% (inactive), respectively.

Turning to `CC(C)Cn1c(N)c(C(=O)NCCN2CCOCC2)c2nc3ccccc3nc21`, the values for the viability in [5], in test [2] (setting [12]) and in test [2] (setting [13]) were 52.3% (inactive), 79.3% and 55.7%, respectively. In addition, in test [2] (H69AR cells + 2 uM doxorubicin), the differential viability (reversal) is -23.6% (inactive). In addition, the inhibition in test [3] was -5.2% (inactive); in [4] it was 3.65% (inactive).

In the case of `CCCCCCCCNC(C)C(O)c1ccc(SC(C)C)cc1` (stereo not given), the viability in test [5] was 2.21% (active); in test [2] (setting [12]) it was 1.44%; in [2] (setting [13]), 1.16%. Besides, the differential viability (reversal) in test [2] (H69AR cells + 2 uM doxorubicin) is -0.28% (inactive).

Take `CC(=O)Oc1cccc(/C=c2\sc3nc(-c4ccco4)nn3c2=O)c1`: the viability in test [5] is 56.6% (inactive); in test [2] (setting [12]), 55.8%; in test [2] (setting [13]), 52.2%. Besides, in test [2] (H69AR cells + 2 uM doxorubicin), the differential viability (reversal) is -3.61% (inactive). Besides, the inhibition was -0.91% (inactive) in [3] and 1.27% (inactive) in test [4].

As for `COc1cc(-n2nc(C)c3c2OC(N)=C(C#N)C3c2ccccc2)c(Cl)c(Br)c1O` (stereo not given), the viability in [5] is 50% (inactive); in test [2] (setting [12]), 68%; in test [2] (setting [13]), 69.5%. For the same compound, the differential viability (reversal) in test [2] (H69AR cells + 2 uM doxorubicin) was 1.54% (inactive). Moreover, the inhibition in test [3] is -6.4% (inactive); in [4], -4.6% (inactive).

For the compound `CC(NCCC(c1ccccc1)c1ccccc1)c1ccccc1` (stereo not given), the viability was 2.03% (active) in test [5], 2.41% in [2] (setting [12]) and 1.54% in [2] (setting [13]). Moreover, the differential viability (reversal) in [2] (H69AR cells + 2 uM doxorubicin) is -0.87% (inactive). The results for the inhibition in test [3] and in [4] were 3.77% (inactive) and -5.67% (inactive), respectively.

Turning to `OCCNc1ncnc2c1c(-c1ccccc1)c(-c1ccccc1)n2Cc1ccco1`, the results for the viability in test [1], in test [2] (setting [12]) and in test [2] (setting [13]) were 72.4% (inactive), 48.8% and 72.4%, respectively. The differential viability (reversal) in test [2] (H69AR cells + 2 uM doxorubicin) is 23.7% (inactive). Besides, the inhibition in [3] was -5.66% (inactive); in test [4] it was 15.7% (inactive).

As to `c1ccc(-n2ncc3c(NCc4cccs4)ncnc32)cc1`, the viability in test [5] is 79% (inactive); in [2] (setting [12]), 52.3%; in test [2] (setting [13]) it was 41.8%. Further, in test [2] (H69AR cells + 2 uM doxorubicin), the differential viability (reversal) was -10.5% (inactive). Moreover, the inhibition in test [3] was -7.73% (inactive); in test [4], 2.22% (inactive).

For `COC(=O)C(F)(F)Sc1c(C)[nH]c2ccccc12`, the viability in test [1] was 92.2% (inactive); in [2] (setting [12]) it was 90.6%; in test [2] (setting [13]), 92.2%. Further, the differential viability (reversal) in [2] (H69AR cells + 2 uM doxorubicin) was 1.54% (inactive). Moreover, the figures for the inhibition in test [3] and in test [4] were -2.37% (inactive) and -1.43% (inactive), respectively.

With `CCOC(=O)C1=C(Cn2cnc3ccccc32)NC(=O)NC1c1cc(C)ccc1C` (stereo not given), the viability in [5] is 93.7% (inactive); in test [2] (setting [12]), 60.1%; in test [2] (setting [13]), 42.5%. Further, the differential viability (reversal) in test [2] (H69AR cells + 2 uM doxorubicin) is -17.6% (inactive). Moreover, the inhibition in test [3] is -1.71% (inactive); in test [4] it was 1.43% (inactive).

Consider `O=c1c2cn[nH]c2nc(SCc2ccc3c(c2)OCCO3)n1-c1ccccc1`, for which the viability in test [5] was 74.4% (inactive); in test [2] (setting [12]) it was 83.9%; in [2] (setting [13]), 61.7%. Further, the differential viability (reversal) in test [2] (H69AR cells + 2 uM doxorubicin) was -22.2% (inactive). Further, the figures for the inhibition in test [3] and in [4] were 1.45% (inactive) and -4.44% (inactive), respectively.

As for `CCn1c(=N)n(CC(O)COc2cccc(C)c2)c2ccccc21` (stereo not given), the values for the viability in [1], in test [2] (setting [12]) and in test [2] (setting [13]) were 69.9% (inactive), 72.3% and 69.9%, respectively. In addition, the differential viability (reversal) in test [2] (H69AR cells + 2 uM doxorubicin) was -2.36% (inactive). For the same compound, the inhibition in test [3] was 3.55% (inactive); in test [4] it was -5.08% (inactive).

For `Nc1nc(Cl)nc2c1ncn2[C@@H]1O[C@H](CO)[C@@H](O)[C@H]1O`, the viability in test [5] is 3.95% (active); in [2] (setting [12]) it was 74.6%; in [2] (setting [13]), 50.3%. In [2] (H69AR cells + 2 uM doxorubicin), the differential viability (reversal) is -24.3% (inactive). Moreover, the results for the inhibition in test [3] and in [4] were -1.43% (inactive) and 1% (inactive), respectively.

As for `CSc1nnc2c3ccccc3n(Cc3ccccc3)c2n1`, the viability in test [1] is 31.6% (active).

`O=S(=O)(Cc1ccc(Cl)cc1)Nc1ccc2c(c1)OCO2`: the viability in test [1] was 104% (inactive).

In the case of `COCCNc1oc(-c2ccccc2Cl)nc1C#N`, the growth inhibition in [6] is -7.99% (inactive); in [7] it was -2.94% (inactive). Further, the viability increase in test [8] was -0.81% (inactive). Further, the viability is 111% (inactive) in test [9] and 89.3% (inactive) in test [10]. In addition, the inhibition in test [11] is 1.51% (inactive).

`O=C(Cn1cc2c(n1)CCCC2)NCc1ccccn1`: the growth inhibition is -2.39% (inactive) in [6] and 2.25% (inactive) in test [7]. For the same compound, the viability increase in [8] was -0.85% (inactive). The viability is 104% (inactive) in test [9] and 106% (inactive) in [10]. Also, in [11], the inhibition was 0.72% (inactive).
